Activity calls are given as the source filed them.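 Rule for the calls: active = target enzyme inhibited at least 50% at a set dose, and selective over every off-target enzyme by a set factor; inactive = weaker inhibition or too little selectivity.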
Experiments:
[1] = competitive ABPP of pPAFAH versus proteome hydrolases – biochemical, gel-based, FP-Rh fluorescence, complex proteome, SAR compounds, selectivity assay for pPAFAH inhibitor project, SAR follow-up (AID 588774); conditions: MW 32 kDa, anti-targets inhibited, at 10 µM;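 for inhibition: 0% = DMSO-only band intensity and 100% = blank gel background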
[2] = system: MW 32 kDa; assay: as above; conditions: at 10 µM, stronger effect = higher value

Structure (SMILES) | anti-target count [1] | inhibition [2]
Cc1cc(N2CCN(C(=O)n3ncc(-c4ccc(Cl)c(Cl)c4)n3)CC2)c2ccccc2n1 | 8 | 50% (inactive)
Cc1cc(N2CCN(C(=O)n3ncc(-c4ccccc4)n3)CC2)c2ccccc2n1 | 9 | 72% (inactive)
Cc1cc(N2CCN(C(=O)Oc3ccc(-n4cccc4)cc3)CC2)c2ccccc2n1 | 0 | 0% (inactive)
Cc1cc(N2CCN(C(=O)Oc3ccc(C(F)(F)F)cc3)CC2)c2ccccc2n1 | 1 | 0% (inactive)
Cc1cc(N2CCN(C(=O)Oc3noc4cc(Cl)ccc34)CC2)c2ccccc2n1 | 4 | 0% (inactive)
Cc1cc(N2CCN(C(=O)Oc3ccc(C4CCCC4)cc3)CC2)c2ccccc2n1 | 0 | 0% (inactive)
Cc1cc(N2CCN(C(=O)Oc3ccc(C4CCCCC4)cc3)CC2)c2ccccc2n1 | 0 | 0% (inactive)
Cc1cc(N2CCN(C(=O)n3ncc(-c4ccc([N+](=O)[O-])cc4)n3)CC2)c2ccccc2n1 | 9 | 85% (inactive)
O=C(N1CCOCC1)n1oc2cc(Cl)ccc2c1=O | 6 | 39% (inactive)
O=C(Oc1noc2cc(Cl)ccc12)N1CCCCC1 | 2 | 0% (inactive)
O=C(Oc1noc2cc(Cl)ccc12)N1CCOCC1 | 3 | 30% (inactive)
COc1ccc(-c2cnn(C(=O)N3CCN(c4cc(C)nc5ccccc45)CC3)n2)cc1 | 8 | 67% (inactive)
Cc1cc(N2CCN(C(=O)Oc3ccc(-c4ccccc4)cc3)CC2)c2ccccc2n1 | 0 | 0% (inactive)
Cc1cc(N2CCN(C(=O)Oc3ccc(-c4ccc(Br)cc4)cc3)CC2)c2ccccc2n1 | 0 | 0% (inactive)
Cc1cc(N2CCN(C(=O)n3oc4cc(Cl)ccc4c3=O)CC2)c2ccccc2n1 | 3 | 0% (inactive)
Cc1cc(N2CCN(C(=O)n3ncc(-c4ccc(OC(F)(F)F)cc4)n3)CC2)c2ccccc2n1 | 9 | 87% (inactive)
Cc1cc(N2CCN(C(=O)Oc3ccc([N+](=O)[O-])cc3)CC2)c2ccccc2n1 | 2 | 0% (inactive)

Source: PubChem BioAssay AID588774 (The Scripps Research Institute Molecular Screening Center, 2011)
